PubChem BioAssay AID743395 (Broad Institute, 2014)
About 480 (40%) of roughly 1,200 compounds were called active. The rule behind the calls is not given here. The set was probably picked from earlier hits. Not all results are given here. Results with a measured potency or affinity are listed apart.

Assay: viability loss in human hepatoma cells – cell-based, CellTiter-Glo luminescence, cherry-pick, set 2, cytotoxicity control, dose response (AID 743395)
Details: HepG2 viability, CellTiter-Glo ATP luminescence, 72 h; series mostly up to 26 µM

| Compound | outcome |
| --- | --- |
| O=C(COC(=O)Cc1ccsc1)Nc1cccc(F)c1 | inactive |
| COc1ccccc1OCCNC(=O)CCNC(=O)c1ccccc1OC | inactive |
| COc1cccc2cc(C(=O)NCCN3CCOCC3)c(=O)oc12 | inactive |
| NS(=O)(=O)c1ccc(NC(=O)c2cccc3cc4ccccc4nc23)cc1 | inactive |
| O=C1NC(Cc2ccc(O)cc2)c2nc3ccc(Br)cc3c(=O)n2-c2cc3ccccc3cc21 (stereo not drawn) | inactive |
| COc1ccccc1S(=O)(=O)N1CC[C@@H]2[C@@H](CO)N(C)c3ccc(-c4ccc(F)cc4)cc3[C@@H]21 | inactive |
| COc1ccccc1Cc1c(-c2ccc(Cl)cc2)nc2ccc(Br)cn12 | inactive |
| O=C(O)CCCCCCCCc1cn(Cc2ccc(C(=O)c3ccccc3)cc2)nn1 | inactive |
| CC1CCN(S(=O)(=O)N2CCCC(C(=O)NCc3ccccc3Cl)C2)CC1 (stereo not drawn) | inactive |
| C[C@@](Cc1ccc(O)c(O)c1)(NN)C(=O)O | inactive |
| COc1ccc(NC(=O)c2cc(C3CC3)on2)c(OC)c1 | inactive |
| Cc1ccc(Nc2nc(CSc3nnc(-c4cccnc4)n3-c3ccccc3F)cs2)cc1 | inactive |
| Cc1cc(C(=O)CCC(=O)NC(C)c2ccc(S(N)(=O)=O)cc2)c(C)s1 (stereo not drawn) | inactive |
| Cc1c(Cl)cccc1NC(=O)C1CC(=O)N(C2CCCC2)C1 (stereo not drawn) | inactive |
| COCCNC(=O)C1CCCN(C(=O)c2cc(-c3cccs3)oc2C)CC1 (stereo not drawn) | inactive |
| O=C1NN(c2cccc(Br)c2)C(=O)/C1=C\c1ccc(O)cc1 | inactive |
| CCN1C(=O)c2cccc3c(S(=O)(=O)N(C(C)=O)c4ccc(OC(C)=O)cc4)ccc1c23 | inactive |
| Cc1ccc(N2C(=O)c3cccc4c([N+](=O)[O-])ccc(c34)C2=O)c2cccnc12 | inactive |
| O=C1c2cccc3c([N+](=O)[O-])ccc(c23)C(=O)N1Cc1cccnc1 | inactive |
| CCOc1ccc(NC(=O)c2ccc(NC(=O)CN3C(=O)C(=O)N(CC(C)C)C3=O)cc2)cc1 | inactive |
| CC1C2CCC(C2)C1OC(=O)c1ccccc1C(=O)O (stereo not drawn) | inactive |
| CCCCn1nc(NC(=O)CC)c2cc3cc(OC)ccc3nc21 | inactive |
| O=C1CCC(CCc2nc3ccccc3[nH]2)(c2ccccc2)C(=O)N1 (stereo not drawn) | inactive |
| N#C/C(=C\c1ccccn1)c1nc2ccccc2s1 | inactive |

| Compound | outcome |
| --- | --- |
| O=C(C[C@@H]1C[C@H]2c3cc(NC(=O)CC4CC4)ccc3O[C@H]2[C@H](CO)O1)NCc1cccc(F)c1 | inactive |
| COC(=O)C1(C)CCCC2(C)C3CCC(C(C)C)C(CO)C3C(CO)CC12 (stereo not drawn) | inactive |
| CCSc1nnc(N2C(=O)C(O)=C(C(=O)c3ccco3)C2c2cccc(OC)c2)s1 (stereo not drawn) | inactive |
| Cc1cccc(C)c1OCC(=O)OCC(=O)Nc1ccc(Cl)cn1 | inactive |
| O=C(Nc1ccc(Cl)cn1)c1cccc2ccccc12 | inactive |
| CC(=Nc1ccccc1O)c1sc2ccccc2c1O | inactive |
| COc1ccc(N=C2C(=O)N3CCCc4cccc2c43)cc1 | inactive |
| CCN(C(=O)CSc1nc2ccccc2c(=O)n1-c1ccccc1F)C1CCS(=O)(=O)C1 (stereo not drawn) | inactive |
| O=C(CN1C(=O)NC2(CCCCCCC2)C1=O)Nc1ccc(Br)cc1 | inactive |
| Nc1ccccc1C(=O)N1O[C@@H]2C=C[C@H]1C2 | inactive |
| CCOC(=O)c1sc(NC(=O)c2c(CC)noc2C)nc1C | inactive |
| CCOC(=O)c1sc2nc(Cc3ccc(Cl)cc3)[nH]c(=S)c2c1C | inactive |
| CC1CCN(C(=O)c2ccc(S(=O)(=O)N3CCCC3)cc2)CC1 | inactive |
| Cc1noc(C)c1C(=O)NCC1COc2ccccc2O1 (stereo not drawn) | inactive |
| N#CC1c2ccccc2-c2ccccc2N1C(=O)c1ccccc1 (stereo not drawn) | inactive |
| Cc1ccc(NC(=O)CSC2=NN3CCCC(=O)N=C3S2)c(C)c1 | inactive |
| Fc1ccccc1/C=N/NC(=S)Nc1ccc(Cl)cc1Cl | inactive |
| COc1ccc(Cl)cc1NC(=O)CN(C)CC(=O)Nc1cc(OC)c(OC)c(OC)c1 | inactive |
| CC(=O)Nc1ccc(NC(=O)COc2cccc3c2OC(C)(C)C3)cc1 | inactive |
| COc1cccc(NC(=O)CN2C(=O)NC3(CCCCCC3)C2=O)c1 | inactive |
| CCOC1=C/C(=C/c2c(N)n3nc(S(=O)(=O)CC)sc3nc2=O)C=CC1=O | inactive |
| COc1ccc(C=NNC(=O)CCCC(=O)NN=Cc2ccc(OC)c(O)c2)cc1O | inactive |
| Fc1ccc(/C=N/NC(=S)Nc2ccc(Cl)cc2Cl)cc1 | inactive |
| Cc1cccc(NC(=O)c2ccccc2NC(=O)C2CCCCC2)c1C | inactive |

| Compound | outcome |
| --- | --- |
| COc1ccc(/C=N/NC(=O)c2c(C)nc3ccc(Br)cn23)cc1OC | inactive |
| COc1cc(/C=C/C(=O)c2ccc3c(c2)OCO3)cc(Cl)c1O | inactive |
| Cc1cc(NC(=O)CN2C(=O)NC3(CCCCCC3)C2=O)ccc1Br | inactive |
| Cc1cnc(NC(=O)CCc2ccccc2)s1 | inactive |
| CCC1=Nc2cc(C(=O)NCc3cccnc3)ccc2Sc2ccc(C)cc21 | inactive |
| COc1cc(C(=O)NCC2CCCO2)ccc1OCc1ccc(Cl)cc1 (stereo not drawn) | inactive |
| CCn1c(SC(C)C(=O)NCC2CCCO2)nc2ccccc21 (stereo not drawn) | inactive |
| COc1ccccc1OCC(O)CN1C(=O)NC(C)(C)C1=O (stereo not drawn) | inactive |
| C/C=C/c1ccc([C@H]2[C@@H](CNC(=O)CC)N(C(=O)COC)[C@H]2CO)cc1 | inactive |
| CCN(C(=O)COC(=O)/C=C/c1c(C)nn(-c2ccccc2)c1C)c1c(N)n(Cc2ccccc2)c(=O)[nH]c1=O | inactive |
| CN(Cc1ccco1)c1ncnc2ccc(-c3ccc4c(ccn4C)c3)cc12 | inactive |
| COc1ccccc1C(=O)Nc1ccc2c(c1)nc(CCNC(=O)c1ccco1)n2C | inactive |
| CC1(C)Cc2c(c(-c3ccco3)nc3sc4c(NCCN5CCOCC5)ncnc4c23)CO1 | inactive |
| O=C(c1cccc(S(=O)(=O)N2CCOCC2)c1)N1CCCC(C(F)(F)F)C1 (stereo not drawn) | inactive |
| CN(CCOc1ccc(Cl)cc1)C(=O)c1cccc(S(=O)(=O)N2CCN(c3ccccc3)CC2)c1 | inactive |
| CCN(CC)S(=O)(=O)c1ccc(NC(=O)C2CC(=O)N(c3ccc4c(c3)OCCO4)C2)cc1 (stereo not drawn) | inactive |
| Cn1cc(C(=O)OCC2CCN(CCNS(C)(=O)=O)CC2)c2ccccc21 | inactive |
| Cc1cc(C(=O)N/N=C/c2ccc3c(c2)OCO3)c2ccccc2n1 | inactive |
| CCOc1ccc(NC(=O)c2ccccc2NC(=O)CNC2CCCC(C)C2C)cc1 (stereo not drawn) | inactive |
| COc1cc(C(=O)Nc2ccc(C)cc2)c2ccccc2n1 | inactive |
| COc1ccc(OCC(=O)N/N=C/C=C/c2ccccc2)cc1 | inactive |
| COc1ccc2[nH]c(C(=O)N/N=C/c3ccc(OC)c(O)c3)cc2c1 | inactive |
| CC(C)C[C@@H](COCc1ccc(C(F)(F)F)cc1)N1CCN(C(=O)c2ccc(C(F)(F)F)cc2)CCC1=O | inactive |
| CN(CC(=O)NCCc1ccc(S(N)(=O)=O)cc1)CC(=O)Nc1ccc(Cl)c(C(F)(F)F)c1 | inactive |

| Compound | outcome |
| --- | --- |
| Nc1c2c(nc3ccccc13)CCCC2 | inactive |
| CCOC1=C2CN(S(=O)(=O)c3ccc(C)cc3)CC[C@@H]2N(S(=O)(=O)c2ccc(C)cc2)[C@H](c2ccccc2)C1 | inactive |
| CCOC(=O)C1CCCN(c2nc3ccccc3nc2NS(=O)(=O)c2ccc(C)cc2)C1 (stereo not drawn) | inactive |
| C[C@H]1C[C@H]2[C@@H]3CCC4=CC(=O)C=C[C@]4(C)[C@@]3(F)[C@@H](O)C[C@]2(C)[C@@]1(O)C(=O)CO | inactive |
| C[C@@H]1CN([C@H](C)CO)S(=O)(=O)c2ccc(-c3ccc(C#N)cc3)cc2O[C@H]1CN(C)Cc1ccccn1 | inactive |
| COc1cccc(S(=O)(=O)N(C)C[C@@H]2Oc3cc(C4=CCCC4)ccc3S(=O)(=O)N([C@@H](C)CO)C[C@H]2C)c1 | inactive |
| Cc1ccc(-c2ccc3c(c2)O[C@H](CN(C)C(=O)Nc2ccc(F)cc2)[C@@H](C)CN([C@@H](C)CO)S3(=O)=O)cc1 | inactive |
| C[C@H]1CN([C@@H](C)CO)S(=O)(=O)c2ccc(C3=CCCCC3)cc2O[C@@H]1CN(C)C(=O)Cc1ccncc1 | inactive |
| C[C@@H]1CN([C@H](C)CO)S(=O)(=O)c2ccc(-c3ccc(C#N)cc3)cc2O[C@H]1CN(C)Cc1cccc(F)c1 | inactive |
| Cc1ccc(-c2ccc3c(c2)O[C@@H](CN(C)C(=O)Nc2ccc(F)cc2)[C@@H](C)CN([C@H](C)CO)S3(=O)=O)cc1 | inactive |
| Cc1ccc(-c2ccc3c(c2)O[C@@H](CN(C)C(=O)Nc2ccc(F)cc2)[C@@H](C)CN([C@@H](C)CO)S3(=O)=O)cc1 | inactive |
| Cc1ccc(-c2ccc3c(c2)O[C@H](CN(C)C(=O)Nc2ccc(C(F)(F)F)cc2)[C@@H](C)CN([C@@H](C)CO)S3(=O)=O)cc1 | inactive |
| CC(=O)c1c(C)[nH]c(C(=O)OCc2nnc(-c3ccc([N+](=O)[O-])cc3)o2)c1C | inactive |
| C[C@@H]1CN([C@@H](C)CO)S(=O)(=O)c2ccc(C#Cc3ccc(F)cc3)cc2O[C@H]1CN(C)C(=O)c1ccccn1 | inactive |
| Cc1ccc(-c2ccc3c(c2)O[C@H](CN(C)C(=O)Nc2ccc(C(F)(F)F)cc2)[C@H](C)CN([C@@H](C)CO)S3(=O)=O)cc1 | inactive |
| C[C@@H]1CN([C@@H](C)CO)S(=O)(=O)c2ccc(-c3ccc(C#N)cc3)cc2O[C@H]1CN(C)Cc1cccc(F)c1 | inactive |
| C[C@@H]1CN([C@H](C)CO)S(=O)(=O)c2ccc(C#CC3CC3)cc2O[C@H]1CN(C)Cc1ccccn1 | inactive |
| CO[C@@H](CN(C)S(=O)(=O)c1ccc(C)cc1)[C@H](C)CN([C@@H](C)CO)S(=O)(=O)c1cccc(Cl)c1 | inactive |
| O=C(Cc1ccccn1)NCC[C@@H]1CC[C@H](NC(=O)Nc2ccc(C(F)(F)F)cc2)[C@@H](CO)O1 | inactive |
| O=C(O)c1ccccc1-c1nc(-c2ccccc2)c(-c2ccccc2)[nH]1 | inactive |
| O=C(NCc1ccccc1)C(c1ccc(-c2ccccc2)cc1)n1c(=O)c(-c2cc3ccccc3[nH]2)nc2ccccc21 (stereo not drawn) | inactive |
